Screening results (PubChem BioAssay)
HPGD inh – inhibitors of human 15-hydroxyprostaglandin dehydrogenase (HPGD). Potency, µM, for inactives: at the top dose activity change, negative = inhibition, usual class: inhibitors. purified HPGD, NADH fluorescence kinetic, PGE2 substrate. P15428. actives 4.3% (n = 150,000); further: potency means the concentration at half of the fitted maximal effect
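NADH formation kinetics: reaction with 30 uM PGE2 and 1 mM NAD+ (final), 20 nM enzyme, Tris-HCl pH 8 with Tween 20, after 15 min compound preincubation at room temperature. Fluorescence change, last versus first of five reads.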
ALDH1A1 block – ALDH1A1 (human) enzyme inhibition; Potency, µM (doses to about 75.3 µM), for inactives: at the top dose activity, negative = inhibition, usual class: inhibitors; actives 7.3% (n = 220,000); Purified ALDH1A1, NADH fluorescence, propionaldehyde substrate;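 further: potency means the concentration at half of the fitted maximal effect; plate controls were no enzyme wells and a reference inhibitor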
12-hLO inh – inhibitors of human 12-lipoxygenase (ALOX12); purified 12-hLO, xylenol orange hydroperoxide absorbance; actives 0.12% (n = 150,000); P18054; Potency, µM (highest dose often 57.1 µM), inactives show at the highest dose activity change, negative = inhibition, actives largely listed as inhibitors; active means well fitted curve in the direction sought with a large enough effect; inconclusive means small, poorly fitted or top-dose-only effect, or another doubt; inactive means no such curve, though single readings can be large; an effect the other way counts as inactive or inconclusive; further: potency means the concentration at half of the fitted maximal effect; nearly all actives have a fitted effect of over 55% in size
Target sequence (P18054 whole entry, looked up): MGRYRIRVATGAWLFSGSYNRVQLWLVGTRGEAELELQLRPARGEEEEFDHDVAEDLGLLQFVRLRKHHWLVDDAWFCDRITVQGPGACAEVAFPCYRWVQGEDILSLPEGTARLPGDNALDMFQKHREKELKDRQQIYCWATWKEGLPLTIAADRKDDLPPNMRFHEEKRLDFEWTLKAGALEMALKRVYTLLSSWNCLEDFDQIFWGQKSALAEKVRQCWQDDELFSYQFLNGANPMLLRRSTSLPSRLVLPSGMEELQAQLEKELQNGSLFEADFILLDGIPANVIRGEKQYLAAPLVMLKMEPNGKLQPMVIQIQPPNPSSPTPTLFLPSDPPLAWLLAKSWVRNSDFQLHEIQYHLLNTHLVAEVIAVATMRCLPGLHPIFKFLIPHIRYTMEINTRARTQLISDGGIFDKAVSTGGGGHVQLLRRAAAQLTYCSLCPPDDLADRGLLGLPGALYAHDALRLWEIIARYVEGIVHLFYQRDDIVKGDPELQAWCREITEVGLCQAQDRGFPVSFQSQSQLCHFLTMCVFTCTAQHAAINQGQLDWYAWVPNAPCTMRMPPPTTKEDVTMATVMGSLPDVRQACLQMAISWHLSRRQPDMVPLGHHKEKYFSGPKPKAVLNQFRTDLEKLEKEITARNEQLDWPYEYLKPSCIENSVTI
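Xylenol orange chromogenic assay: hydroperoxide from 12hLO oxidises Fe(II), giving red-shifted Fe(III)-XO absorbance. Conditions: 150 nM enzyme, 40 uM arachidonic acid, 25 mM Hepes pH 7.0, 0.01% Triton X-100, 30 min, room temperature.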
PNC inhibitor – perinucleolar compartment assembly inhibition | AID 2417 | PC3M PTB-GFP, PNC prevalence imaging, 16 h; active compounds read low | activity change (PNC), negative = inhibition, % at 10 µM | actives 3.1% (n = 140,000);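 active means readout at or below -70, meaning at least 70% loss of cells showing the perinucleolar compartment, a nuclear body marking cancer cells; inconclusive means readout between -30 and a set limit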;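 further: plate controls were DMSO wells for no effect and camptothecin positive control wells for full effect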
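Compounds are pinned in duplicate onto adhered PC3M cells stably expressing GFP-tagged PTB and incubated 16 h at 37 C. Cells are then fixed, nuclei stained with Hoechst, and PNC-positive cells counted.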
IMPase cell inh – membrane-permeable compound that blocks inositol monophosphatase. P97697. CHO-M1 cells, IP1 accumulation, HTRF TR-FRET ratio. inhibition (IP1 accumulation), % at 46.1 µM. 120,000 tested, under 10 active; active means well fitted curve in the direction sought with a large enough effect in the signal ratio, not every such curve was filed as active; inconclusive means small, poorly fitted or top-dose-only effect, or a change in a side signal; inactive means no such curve, though single readings can be large or run the other way; the % refers to the signal ratio;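 further: cells stimulated with carbachol in lithium chloride buffer; plate controls were DMSO basal wells for no effect and reference inhibitor wells for full effect; higher means more IMPase inhibition seen as more IP1 and lower FRET ratio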
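CHO-M1, 2000 cells/well, cultured 16–30 h; cpd up to 46 uM; carbachol (50 uM solution, stimulation buffer w/ 50 mM LiCl, pH 7.4), 30 min 37C; IP-One TR-FRET, 10 min RT; Ex 320/Em 665, 620; Hill-fit AC50.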
IMPase Li inh – membrane-permeable IMPase blocker, potentiated with lithium; Potency, µM (top dose mostly 59.4 µM), without a hit: top-dose activity, negative = IMPase inhibition, most hits filed as inhibitors; actives 0.35% (n = 210,000); AID 1457; CHO-M1 cells, IP1 TR-FRET (IP-One), carbachol + lithium; active means well fitted curve in the direction sought with a large enough effect; inconclusive means small, poorly fitted or top-dose-only effect, or another doubt; inactive means no such curve, though single readings can be large; an effect the other way counts as inactive or inconclusive;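 further: IP1 builds up when IMPase is blocked and the TR-FRET signal falls; potency means the concentration at half of the fitted maximal effect; plate controls were basal vehicle for no effect and high inhibitor control for full effect; nearly all actives have a fitted effect of over 50% in size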
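CHO cells stably expressing M1 receptor (2000/well) were cultured 16–30 h, then exposed to compounds with a small lithium addition for 30 min at 37C. IP1 was measured by TR-FRET competition; AC50 from Hill fits.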
* marks the source's active call; other numbers are inactive results; ? = inconclusive; . = not tested or not shown; [ ] = another dose, or the depositor's remark. Most compounds without a hit are left out; they make up all but 11% or so of the library. Unless noted, the call rests on the fitted dose curve; in most records, active means well fitted inhibition curve with a large enough effect (not every such curve was filed as active); inconclusive means small, poorly fitted or top-dose-only effect, or another doubt; inactive means no such curve, though single readings can be large or run the other way. Unless noted, on the % scale 0 is the no-effect control and ±100 the full control effect.

SMILES	HPGD inh	ALDH1A1 block	12-hLO inh	PNC inhibitor	IMPase cell inh	IMPase Li inh
CCOC(=O)c1cnc2c(Cl)cc(Cl)cc2c1Nc1ccccc1OC	.	.	.	.	-5	.
COc1ccc(C(=O)N2CCC[C@@]3(CCN(c4ncccn4)C3)C2)cc1	-14%	?	1%	.	.	-2%
CC1CCc2c(sc(NC(=O)Cn3cnc([N+](=O)[O-])n3)c2C(N)=O)C1 (stereo not given)	.	-3%	.	.	.	0%
COCc1nnc(SCC(=O)Nc2cccc(Cl)c2C)n1-c1ccccc1	-9%	2%	-5%	2	2	-6%[38.3 µM]
CCc1cccc(CC)c1NC(=O)COC(=O)/C(C#N)=C/c1ccc(OC)cc1	-16%	-14%	-3%	-12	.	2%
O=C1CC(Nc2ccccc2)C(=O)N1CCc1ccccc1 (stereo not given)	2%	3%	-4%	52	-7	21%[38.3 µM]
c1ccc(NCc2ccccn2)cc1	.	1%	.	.	.	3%
COc1cccc(N2C(=O)CC(Nc3ccc(N4CCOCC4)cc3)C2=O)c1 (stereo not given)	-2%	-1%	?	-6	2	22%[38.3 µM]
Cc1ccc(NC(=O)c2ccc(-c3nn(C)c(=O)c4ccccc34)cc2)c(C)c1	13µM*	8.9µM*	-2%	20	17	9%[38.3 µM]
C=CCn1c(SCC(=O)NC(=O)NCc2ccco2)nc2sc(CC)cc2c1=O	-14%	?	-7%	32	-13	-5%[38.3 µM]
COc1ccc(-c2nc3oc4cc(OC)ccc4c(=O)c3c(=O)n2Cc2ccco2)cc1	?	?	-2%	16	-1	?
c1ccc(-c2cn3nc4c(nc3n2)CCCC4)cc1	-55%	?	-10%	-6	6	-17%[38.3 µM]
COc1cccc(-c2noc(CCC(=O)NC3CCCCC3)n2)c1	-21%	-3%	4%	-11	-5	30%[38.3 µM]
COCCCNC(=O)c1ccc(-n2nc(C(F)(F)F)cc2-c2cccs2)cc1	14µM*	20µM*	1%	16	11	29%[38.3 µM]
CN(C)S(=O)(=O)c1ccc(Cl)c(NC(=O)COC(=O)c2ccc(O)cc2)c1	.	?	.	.	.	19%
O=C(c1cccc(F)c1)N1CCC2(CC1)CN(c1ccccc1)C2	-8%	?	-14%	.	.	-1%
Cc1oc(C(C)(C)C)cc1C(=O)NCc1ccc2c(c1)OCO2	.	-5%	.	.	.	.
OCC1O[C@H](O[C@H]2C(O)C(O)C(O)O[C@@H]2CO)C(O)C(O)C1O (stereo not given in full)	-13%	-1%	1%	.	.	-11%
CCOC(=O)c1[nH]c(C)c(C(=O)NCc2ccccn2)c1C	-7%	0%	2%	-100*	-3	1%
CCCCCCCCCCCCC(=O)N1CCCC[C@H]1CNC(=O)[C@@H](N)CCCCN	-4%	-3%	7%	.	1	6%
Cc1ccc(NC(=O)CSc2nnc(CSc3nc(C)cc(C)n3)n2Cc2ccco2)c(C)c1	-4%	-1%	-3%	-8	19	29%[38.3 µM]
Cn1c(=O)oc2cc(S(=O)(=O)Nc3cccc(C(=O)O)c3)ccc21	-6%	14%	-2%	-21	-9	9%[38.3 µM]
CCC(Sc1nc2cc3c(cc2c(=O)n1Cc1ccco1)OCO3)C(=O)Nc1cccc(OC)c1 (stereo not given)	-11%	?	0%	?	10	1%[38.3 µM]
Cc1cc(Oc2c(C(F)(F)F)oc3c(CN4CCC(C)CC4)c(O)ccc3c2=O)cc(C)c1Cl	.	.	.	.	6	.
CC1=C(C(=O)OCC2CCCCC2)C(c2ccc(Cl)cc2)CC(=O)N1 (stereo not given)	.	.	.	.	1	.
SMILES	HPGD inh	ALDH1A1 block	12-hLO inh	PNC inhibitor	IMPase cell inh	IMPase Li inh
CC1=NN(c2nc(-c3ccc(F)cc3)cs2)C(=O)C1	-5%	1%	0%	22	4	-3%[38.3 µM]
Fc1ccc(CSc2nncn2NC/C=C/c2ccccc2)cc1	0%	4%	-5%	-83*	-9[1.84 µM]	-3%[38.3 µM]
O=C1Nc2ccccc2C1=Nc1ccc(-c2nnc3n2CCCCC3)cc1	5µM*	?	-2%	3	-5	31%[38.3 µM]
O=C(NCc1ccccn1)C1COc2ccccc2O1 (stereo not given)	14µM*	3%	6%	10	6	-5%[38.3 µM]
CCc1cc2c(=O)c(-c3ccc4c(c3)OCCO4)c(C)oc2cc1OS(C)(=O)=O	-22%	4.5µM*	-3%	5	11	19%
Cc1cnc(C(=O)N2CCCC(C(=O)c3ccc(C(C)(C)C)cc3)C2)cn1 (stereo not given)	.	13µM*	.	.	.	21%
CCOC(=O)c1cnc(SC2CC(=O)N(c3cccc(OC)c3)C2=O)nc1N (stereo not given)	.	-1%	-5%	?	-2	.
Cc1cccc(-n2c(Cn3nc(C)c([N+](=O)[O-])c3C)n[nH]c2=S)c1	-25%	25µM*	3%	19	8	-4%[38.3 µM]
COC(=O)c1cc(OC)c(OC)cc1N=CC1=C(O)CC(C)(C)CC1=O	?	1µM*	0%	5	-4	15%[38.3 µM]
Clc1cccc(Cl)c1CSc1nnc(CN2CCOCC2)n1-c1ccccc1	-6%	-7%	4%	12	6	-4%[38.3 µM]
COC(=O)[C@@H](NC(=O)O[C@H]1C(=O)c2cc(OC)ccc2O[C@@H]1c1ccc(OC)c(Br)c1)C(C)C	-16%	?	.	.	.	10%
CC(C)C1C(=O)NC(=S)N1S(=O)(=O)c1ccc(C(C)(C)C)cc1 (stereo not given)	-15%	11µM*	4%	17	-5	14%[38.3 µM]
COc1ccc(CSc2nncn2C)cc1[N+](=O)[O-]	-11%	20µM*	-1%	27	.	0%
Cc1ccc(C)c(S(=O)(=O)Nc2ccc(C(N)=O)cc2)c1	.	?	.	.	.	3%
C/C(=N\NC(=O)c1ccccc1-n1cccc1)C1CC1	-15%	4µM*	22%	39	-4	0%
C=CCn1c(SCc2ccccc2)nc2scc(-c3ccc(C)o3)c2c1=O	-11%	?	5%	82	?	-4%[38.3 µM]
O=C(Nc1nccs1)C(=O)c1c[nH]c2ccccc12	-18%	22%	5%	52	-5	17%[38.3 µM]
COc1ccc(OC)c(NC(=O)CS(=O)(=O)c2ccccc2)c1	5%	?	10%	-4	-16	20%[38.3 µM]
Oc1ccc(/C=N/Nc2ncnc3c2ncn3Cc2ccccc2)cc1O	25µM*	?	-14%	-29	.	10%
COc1ccc(N2C(=O)C(Cl)=C(Oc3cccc(OC)c3)C2=O)cc1	.	18µM*	.	.	.	26%
Cc1c(C(=O)N2CCCCC2)sc(NC(=O)C(C)C)c1C#N	13µM*	3%	-1%	22	-9	2%[38.3 µM]
CCCn1c2ccccc2c2nnc(SC(CC)C(=O)Nc3sc4c(c3C#N)CCCC4)nc21 (stereo not given)	-27%	28µM*	2%	?	-5	20%[38.3 µM]
O=C(COc1ccc(/C=C\[N+](=O)[O-])cc1)N1CCOCC1	.	14µM*	.	.	.	18%
COCCSc1nc2c(c(=O)[nH]c(=O)n2C)n1Cc1cccc(C)c1	?	14µM*	4%	-1	-18	8%
O=C(c1cccc2ccccc12)C1CCCN(C(=O)CCCn2cncn2)C1 (stereo not given)	.	10µM*	.	.	.	-1%
O=C(Nc1cccc(S(=O)(=O)N2CCCCCC2)c1)c1cc(=O)c2ccccc2o1	.	11µM*	.	.	.	21%
COCCCNS(=O)(=O)c1ccc2c(c1)OCCO2	-13%	-13%	-3%	3	0	-1%[38.3 µM]
